Data on eight compounds can be found in PubChem BioAssay (NCI).

What all share (experiment): NCI-60 one-dose screen, 48 h (100 = growth as untreated, 0 = no growth, -100 = all killed)
Details in all cases: 10 µM unless noted

For assay [1], the system named is NCI-H23 lung.
Assay [2] has as its system NCI-H226 lung.
Assay [3] relates to NCI-H322M lung.
The test system of assay [4] is HOP-62 NSCLC.
Assay [5] concerns HOP-92 NSCLC.
Assay [6] deals with NCI-H522 lung.
Assay [7] concerns A549/ATCC NSCLC.
Assay [8] deals with 786-0 renal.
The subject of assay [9] is COLO 205 colon.
Assay [10] has as its system DU-145 prostate.
The test system of assay [11] is K-562 leukemia.
The subject of assay [12] is MALME-3M melanoma.
In assay [13] the test system is MDA-MB-231 breast.
In assay [14] the test system is RXF 393 renal.
The test system of assay [15] is SF-268 CNS.
Assay [16] concerns SF-295 CNS.
Assay [17] has as its system SF-539 CNS.
Assay [18] has as its system UACC-257 melanoma.
Assay [19] concerns M14 melanoma.

Compounds without any hit were thinned out: in the full panel of roughly 83,000, 20% have a hit.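 A percent growth of 40 corresponds to 60% growth inhibition; 0 means no net growth; -100 means all cells died. Active threshold: below 10.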 Unmarked numbers belong to inactive results. The source made the active and inactive calls.

On to `COc1ccc(Cl)cc1NC(=O)c1cc2c(n1C)-c1nc(NC(=O)C(C)C)sc1CC2`, for which the growth in assay [1] was 89.4%; in [2], 61.3%; in assay [3], 99.1%; in [4] it was 85.7%; in assay [5], 91%; in assay [6] it was 49.9%. In addition, the growth in [7] was 71.5%; in assay [8], 88.1%; in [9], 96.8%; in assay [10], 83.5%; in assay [11], 79.8%; in assay [12] it was 99.3%. Further, the growth was 30.5% in assay [13]; 101% in [14]; 71.2% in assay [15]; 92.5% in [16]; -27.9% (active) in assay [17]; 88% in assay [18]. In assay [19], the growth was 84.8%.

With `COc1ccc(-c2coc3c(CO)c(O)ccc3c2=O)cc1`, the growth in assay [1] was 79.5%; in assay [2], 61.7%; in assay [3] it was 52.9%; in assay [4] it was 53%; in assay [5], 55.8%; in [6], 67.2%. Moreover, the growth in assay [7] is 90.5%; in [8], 90.3%; in [9], 115%; in assay [10] it was 9.29% (active); in assay [12] it was 21.3%; in [13], 25%. For the same compound, the growth in assay [14] was -27.4% (active); in assay [15], 22.2%; in assay [16], 23.1%; in assay [17], 47.9%; in assay [18], 90.3%; in assay [19], 75.5%.

As for `C[C@H]1C=C(C[C@@H](O)CCCCCCCCCC[C@@H](O)[C@H]2CCC(=O)O2)C(=O)O1`, the growth in assay [1] is 95.5%; in [2] it was 96.5%; in assay [3] it was 94.2%; in assay [4], 109%; in assay [5] it was 68%; in assay [6], 73.3%. The growth in assay [7] is 110%; in [8], 96.8%; in [10], 112%; in assay [11] it was 83.5%; in [12] it was 122%; in [13], 102%. Moreover, the growth is 100% in assay [14]; 115% in assay [15]; 109% in assay [16]; 92.5% in assay [17]; 102% in assay [18]; 101% in assay [19].

Turning to `Cc1c(C(C)(C)C)cc(C(C)(C)C)c2c1CN(C)CO2`, the growth in assay [1] was 102%; in assay [2] it was 111%; in assay [3], 105%; in assay [4], 103%; in assay [5], 112%; in assay [6], 93.4%. Besides, the growth in assay [7] was 111%; in [8], 105%; in assay [9], 105%; in assay [10] it was 112%; in assay [11], 99.4%; in assay [12] it was 95.5%. Moreover, the growth was 110% in assay [13]; 122% in assay [14]; 103% in assay [15]; 103% in [16]; 103% in [17]; 99.5% in assay [18]. For the same compound, in [19], the growth is 118%.

As to `COc1ccccc1NC(=O)COc1ccc(/C=C2/Oc3cc4occc4c(OC)c3C2=O)cc1OC`, the growth in assay [1] is 97.1%; in assay [2], 101%; in assay [3], 115%; in assay [4], 101%; in assay [5], 99.1%; in assay [6], 86.9%. For the same compound, the growth in assay [7] was 96.6%; in [8] it was 96.1%; in assay [9] it was 114%; in assay [10], 114%; in assay [11] it was 99.4%; in assay [12], 115%. The growth was 99.8% in assay [13]; 103% in assay [14]; 103% in [15]; 103% in [16]; 101% in assay [17]; 100% in [18]. In addition, the growth in assay [19] is 106%.

Regarding `COc1ccc(/C(=C/c2cc(OC)c(OC)c(OC)c2)[N+](=O)[O-])cc1`, the growth in assay [1] is 24.1%; in assay [2], 3.77% (active); in assay [3], 86.7%; in [4] it was 68.3%; in [5] it was -24.6% (active); in [6], -37% (active). Besides, the growth was 65.8% in assay [7]; -44.3% (active) in assay [8]; 16.3% in assay [10]; 3.58% (active) in [11]; -10.8% (active) in assay [12]; 9.98% (active) in assay [13]. Moreover, the growth in assay [14] was -85.1% (active); in [15], 17.6%; in [16], 103%; in [17], -11.3% (active); in [18], 31.8%; in assay [19], 2.06% (active).

As to `c1ccc([Se]CCCN2CCN(CCC[Se]c3ccccc3)CC2)cc1`, the growth in [1] is 106%; in [2] it was 116%; in assay [3], 121%; in assay [4] it was 94.5%; in assay [5] it was 87.3%; in assay [6] it was 119%. The growth was 108% in assay [7]; 96.4% in [8]; 135% in [9]; 109% in assay [10]; 129% in [11]; 123% in [12]. For the same compound, the growth in assay [13] was 98.8%; in assay [14], 44.6%; in assay [15], 109%; in assay [16], -58.4% (active); in assay [17], 112%; in [18], 104%. Moreover, in [19], the growth was 90.3%.

As for `COc1ccc(-c2nn(-c3ccc(NC(=O)Nc4ccc(Cl)c(C(F)(F)F)c4)cc3)cc2-c2ccncc2)cc1Cl`, the growth in [1] is 6.3% (active); in assay [2], 1.73% (active); in assay [3] it was 32.7%; in [4], -0.289% (active); in [5], -22% (active); in assay [6], -2.66% (active). Further, the growth in [7] was 10.3%; in [8] it was -33.7% (active); in [9], -74.5% (active); in [10] it was 20.5%; in assay [11], 10.3%; in [12], 2.95% (active). Besides, the growth in [13] is -52.1% (active); in assay [14], -68.3% (active); in assay [15], 19%; in assay [16], -25.9% (active); in [17], -1.2% (active); in assay [18], -5.92% (active). The growth in assay [19] was -4.4% (active).
